Records with an inconclusive call do not appear. Activity calls are given as the source filed them. Calls come from the whole dose curve; as a rule, active = well fitted curve in the direction sought with a large enough effect; inconclusive = small, poorly fitted or top-dose-only effect, or another doubt; inactive = no such curve, though single readings can be large; an effect the other way counts as inactive or inconclusive.
Columns and labels:
[1] = Cell Viability - LYMP2-005 (AID 967); note: series mostly up to about 92 µM
Outline: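 qHTS viability screen in LYMP2-005 cells: 24 h at 37 C with compound, ATP luminescence via CellTiter-Glo, AC50 from Hill curves.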

[2] = Cell Viability - LYMP2-009 (AID 968); note: series mostly up to about 92 µM; nearly all actives have a fitted effect of over 55% in size
[3] = Cell Viability - LYMP2-011 (AID 969); note: nearly all actives have a fitted effect of over 60% in size
Outline: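 2500 cells/well, 5 hr 37 C; compound added, 24 hr 37 C; CellTiter-Glo 30 min RT; luminescence. qHTS concentration-response, Hill-equation AC50. Tetraoctylammonium bromide positive control.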

[4] = Cell Viability - LYMP2-013 (AID 970); note: series mostly up to about 92 µM; nearly all actives have a fitted effect of over 55% in size
Outline: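 qHTS; 2500 lymphoblastoid cells/well; 5 hr 37 C settle; cpd 24 hr 37 C; CellTiter-Glo, 30 min RT; luminescence. AC50 = Hill fit.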

[5] = Cell Viability - LYMP2-015 (AID 971); note: nearly all actives have a fitted effect of over 55% in size
Outline: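 Luminescent ATP read-out (CellTiter-Glo) served as the viability measure after lymphoblastoid cells were exposed to compounds for 24 hours at 37 C. Concentration-response data were fitted with the Hill equation to give AC50.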

[6] = Cell Viability - LYMP2-019 (AID 973); note: nearly all actives have a fitted effect of over 55% in size
Outline: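 Luminescent ATP read-out (CellTiter-Glo, 30 min room temperature) served as the viability measure after 24 hr treatment of lymphoblastoid cells at 37 C. Concentration-response data were fitted to the Hill equation for AC50.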

[7] = Cell Viability - LYMP2-021 (AID 974)
Outline: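 Plate 2500 lymphoblastoid cells per well and incubate 5 hr at 37 C. Add compounds over a concentration range and incubate 24 hr at 37 C. Add CellTiter-Glo, wait 30 min at room temperature, read luminescence.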

[8] = Cell Viability - LYMP2-023 (AID 975)
Outline: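 2500 cells/well, 5 hr 37 C; cpd 24 hr 37 C; CellTiter-Glo, 30 min RT; luminescence. qHTS conc-response, Hill fit -> AC50. Pos ctrl tetraoctylammonium bromide.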

[9] = Cell Viability - LYMP2-025 (AID 976); note: series mostly up to about 92 µM
Outline: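 Seed 2500 LYMP2-025 cells/well; 5 hr at 37 C; add compound; 24 hr at 37 C; add CellTiter-Glo; 30 min RT; read luminescence. AC50 from Hill-modelled concentration-response.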

[10] = Cell Viability - LYMP2-002 (AID 977); note: series mostly up to about 92 µM
Outline: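 Luminescent ATP readout (CellTiter-Glo, 30 min room temperature) after 24 h compound exposure at 37 C of a human lymphoblastoid line, 2500 cells/well. AC50 values derived by standard Hill fitting of qHTS concentration-response data.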

[11] = Cell Viability - LYMP2-006 (AID 978); note: series mostly up to about 92 µM; nearly all actives have a fitted effect of over 60% in size
Outline: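 Concentration-dependent loss of intracellular ATP in a human lymphoblastoid line after 24 hr treatment at 37 C was measured by CellTiter-Glo luminescence, with AC50 values obtained from standard Hill-equation modelling.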

[12] = Cell Viability - LYMP2-007 (AID 979);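 note: cells exposed to compound for 24 h before reading; nearly all actives have a fitted effect of over 60% in size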
Outline: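 Luminescent ATP signal (CellTiter-Glo) serves as the viability read-out after 24 hr compound treatment of lymphoblastoid cells in complete medium at 37 C. Concentration-response data were fitted to the Hill equation to give AC50 values.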

[13] = Cell Viability - LYMP2-008 (AID 980); note: nearly all actives have a fitted effect of over 60% in size
Outline: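 qHTS, human lymphoblastoid line, 2500 cells/well; 5 hr preincubation, 24 hr compound, 37 C. CellTiter-Glo ATP luminescence. AC50 via Hill equation. Tetraoctylammonium bromide positive control.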

[14] = Cell Viability - LYMP2-012 (AID 982)
[15] = Cell Viability - LYMP2-014 (AID 983); note: series mostly up to about 92 µM; nearly all actives have a fitted effect of over 50% in size
Outline: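 Luminescent ATP signal (CellTiter-Glo, 30 min at room temperature) serves as the viability read-out after 24 hr compound exposure at 37 C. Cells were seeded at 2500 per well and settled 5 hr beforehand.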

[16] = Cell Viability - LYMP2-016 (AID 984); note: nearly all actives have a fitted effect of over 55% in size
Outline: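 Acute toxicity in a Coriell human lymphoblastoid line is scored as loss of intracellular ATP over 24 h of treatment in complete medium. CellTiter-Glo signal is fitted across concentrations with the Hill equation to give AC50.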

[17] = Cell Viability - LYMP2-018 (AID 985); note: nearly all actives have a fitted effect of over 50% in size
Outline: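 Luminescent ATP signal (CellTiter-Glo, read after 30 min at room temperature) reports viable cells after 24 hr compound treatment at 37 C. Concentration-response data were fitted to the standard Hill equation for AC50.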

[18] = Cell Viability - LYMP2-017 (AID 972)
Outline: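 2500 cells/well, 5 h 37 C; cpd 24 h 37 C in complete medium; CellTiter-Glo, 30 min RT; luminescence (ATP). AC50 via Hill fit, qHTS.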

[19] = Cell Viability - LYMP2-010 (AID 981); note: nearly all actives have a fitted effect of over 55% in size
Outline: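 Luminescent ATP signal (CellTiter-Glo) served as the viability read-out. Cells of the human lymphoblastoid line were treated with compound over a concentration range for 24 hours at 37 C, and AC50 values came from Hill-equation modeling.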

Measured: Potency

N#CC1(O)CCCCC1
not listed: [18] | [19]
inactive: all other assays above

Nc1cc(Cl)c([N+](=O)[O-])cc1O
not listed: [7] | [8] | [9]
inactive: all other assays above

O=C(O[C@@H](C(=O)O)[C@@H](OC(=O)c1ccccc1)C(=O)O)c1ccccc1
not listed: [12] | [18]
inactive: all other assays above

CCCCCCCCC/C=C/CC1CC(=O)OC1=O (stereo unspecified)
not listed: [9] | [14]
inactive: all other assays above

O=C(O)CCSSCCC(=O)O
not listed: [1] | [12] | [13]
inactive: all other assays above

Cc1ccc2cccnc2c1
not listed: [1]
inactive: all other assays above

CCCCC(CC)COCC1CO1 (stereo unspecified)
not listed: [1] | [8] | [12]
inactive: all other assays above

CC(=O)OC(C)C
not listed: [7]
inactive: all other assays above

Cc1cccc2ccccc12
not listed: [1] | [8] | [10]
inactive: all other assays above
